Among the data in PubChem BioAssay (EPA / NIEHS) are outcome values, retold here.

The source made the active and inactive calls. The calls were made as follows: active = hit-call score of the fitted dose curve at least 0.9, where 1 is the maximum; inactive = score below 0.9.

The first experiment in a line: CCTE_Padilla_ZF_Score.Spine: CCTE's 144 Hour Post-fertilization zebrafish Assay Score for Spine Malformation, Padilla Lab (AID 2284407). In short, it runs like this:
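Spine malformation scored at 6 dpf by two independent blinded observers under stereomicroscope, after static sealed exposure from 6–8 hpf at 26C in Hanks' solution with rinse on 5 dpf. Positive-direction fit against DMSO control.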
Consider `FC(F)=C(F)OC(F)(F)C(F)(F)C(F)(F)F`, for which the compound was classed as inactive.
Same read-out and setting: next, `CCOC(F)(F)C(F)(F)C(F)(F)C(F)(F)F`: “inactive”.
The same measure, in the same setting: next, `CC=CC(F)(F)C(F)(F)C(F)(F)F`: “inactive”.

The next experiment in a line: CCTE_Padilla_ZF_Score.Swim_bladder: CCTE's 144 Hour Post-fertilization zebrafish Assay Score for Swim Bladder Malformation, Padilla Lab (AID 2284408). As for the experimental part:
CCTE_Padilla_ZF_Phenotype_Score is a whole embryo, multiplexed assay using zebrafish ova exposed for 144 hours post fertilization on a 96-well plate.CCTE_Padilla_ZF_Score.Swim_bladder is one of one assay component(s) measured or calculated from the CCTE_Padilla_ZF_Phenotype_Score assay. It is designed to make measurements of zebrafish development as detected with brightfield microscopy of developing zebrafish embryos.Data from the assay component CCTE_Padilla_ZF_Score.Swim_bladder was analyzed into 1 assay endpoints. This assay endpoint, CCTE_Padilla_ZF_Score.Swim_bladder, was analyzed in the positive analysis fitting direction relative to DMSO as the negative control and baseline of activity. Using a type of viability reporter, gain-of-signal activity can be used to understand changes in developmentals as they relate to the whole embryo. To generalize the intended target to other relatable targets, this assay endpoint is annotated to the zebrafish development intended target family, where the subfamily is swim bladder morphogenesis.
Zebrafish husbandry: Wild type adult zebrafish (Danio rerio; undefined outbred stock obtained from Aquatic Research Organisms, Hampton, NH, 03842) were housed in an AAALAC-approved animal facility at 28C with a 14:10 h light: dark cycle (lights on at 08:30 h). Adult fish (2-3 females per male; density = 15-20 adults per tank) were kept in one of several 9-liter (L) flow-through colony tanks (Aquaneering Inc., San Diego, CA). All adults in a colony tank were placed in a 2 L (static) breeding tank (Aquatic Habitats, Apopka, FL) one hour prior to light onset. Typically, adults from two to three colony tanks were mated on the same day. Two hours after light onset the adults were returned to the colony tank. […]
As for `FC(F)=C(F)OC(F)(F)C(F)(F)C(F)(F)F`, the outcome was inactive.
On the same count and under the same terms, the same measure for `CCOC(F)(F)C(F)(F)C(F)(F)C(F)(F)F`: “inactive”.
On the same count and under the same terms, the same measure for `CC=CC(F)(F)C(F)(F)C(F)(F)F`: “inactive”.

The nature of the next experiment: CCTE_Padilla_ZF_Score.Position: CCTE's 144 Hour Post-fertilization zebrafish Assay Score for Position, Padilla Lab (AID 2284409). The method, boiled down: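 Wild-type zebrafish embryos (with chorions) exposed singly from 6–8 hpf in sealed wells of Hanks' solution at 26C, rinsed at 5 dpf. At 6 dpf, blinded assessors scored abnormal water-column position by brightfield stereomicroscopy, relative to DMSO.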
Turning to `FC(F)=C(F)OC(F)(F)C(F)(F)C(F)(F)F`, the result was inactive.
Still for that read-out and setting: the same measure for `CCOC(F)(F)C(F)(F)C(F)(F)C(F)(F)F`: “inactive”.
`CC=CC(F)(F)C(F)(F)C(F)(F)F`: the compound was called inactive.

The next experiment can be described thus: CCTE_Padilla_ZF_Score.Living: CCTE's 144 Hour Post-fertilization zebrafish Assay Score for Viability, Padilla Lab (AID 2284410).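 Also: larval death at 6 dpf judged by absent heartbeat or coagulation.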 In short, it runs like this: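 Mortality at 6 dpf, judged as absent heartbeat or coagulation by two blinded observers, after sealed static exposure beginning at 6–8 hpf at 26C. Larvae were rinsed free of chemical at 5 dpf, and activity was fitted relative to DMSO.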
Consider `FC(F)=C(F)OC(F)(F)C(F)(F)C(F)(F)F`, for which the compound was called inactive.
As for `CCOC(F)(F)C(F)(F)C(F)(F)C(F)(F)F`, the call was inactive.
Still for that read-out and setting: the same measure for `CC=CC(F)(F)C(F)(F)C(F)(F)F`: “inactive”.
